Measured values taken from PubChem BioAssay (NCI).
This is part of a sample that, as a whole, favours compounds with a hit. Of some 79,000 tested, about 15% had one in any assay. No stated cut-off is given here; in the data, active means growth inhibition above about 70%; inactive means the rest. Where a SMILES comes first, the peptide text is derived from it. Bridges are numbered along the chain shown (N, C = ends).

Legend:
[1] = NCI Yeast Anticancer Drug Screen. Data for the rad50 strain (AID 155);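 further: 0% = growth of vehicle-only cultures of the same strain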; settings: S. cerevisiae rad50 strain growth inhibition; at 50.0 µM; active compounds read high
Summary of the method: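 Growth of the mutant yeast was measured after compound exposure and referenced to vehicle-treated cultures.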

[2] = NCI Yeast Anticancer Drug Screen. Data for the mec2-1 strain (AID 157); settings: S. cerevisiae mec2-1 strain, at 50.0 µM, active compounds read high
Summary of the method: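 Vehicle-treated cultures served as reference for growth inhibition of compound-exposed mec2-1 yeast.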

[3] = NCI Yeast Anticancer Drug Screen. Data for the sgs1 mgt1 strain (AID 161);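 further: 0% = growth of cultures given vehicle only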; settings: S. cerevisiae sgs1 mgt1 strain, at 50.0 µM, active compounds read high
Summary of the method: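 Inhibition of yeast growth, normalised to vehicle-treated controls, is reported for a strain bearing genetic alterations in DNA damage repair.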

[4] = NCI Yeast Anticancer Drug Screen. Data for the cln2 rad14 strain (AID 165);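 further: 0% = growth equal to vehicle treated cultures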; settings: S. cerevisiae cln2 rad14 strain, at 50.0 µM, active compounds read high
Summary of the method: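 Each compound was tested on cln2 rad14 yeast. Inhibition of growth was calculated against vehicle-exposed controls.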

[5] = NCI Yeast Anticancer Drug Screen. Data for the bub3 strain (AID 167); settings: S. cerevisiae bub3 mutant strain, at 50.0 µM, active compounds read high
Summary of the method: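 Whole-cell yeast assay. The mutant strain was incubated with compounds, and growth inhibition was determined by comparison with vehicle-treated cells.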

[6] = NCI Yeast Anticancer Drug Screen. Data for the mlh1 rad18 strain (AID 175); settings: S. cerevisiae mlh1 rad18 strain growth inhibition; at 50.0 µM; active compounds read high
Summary of the method: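 Vehicle-treated cultures served as the reference for growth inhibition in a yeast strain carrying DNA damage repair alterations exposed to each compound.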

Measured: growth inhibition

C=C(C)C(O)C(O)c1c(OC)ccc2ccc(=O)oc12 (configuration not stated)
inactive: [1] -3.65% | [2] -4.25% | [3] -50.7% | [4] 14.1% | [5] -5.55% | [6] -4.4%

CC1(O)/C=C\C=C(\CO)C2CC(C)(C)C2(O)CC1 (configuration not stated)
inactive: [1] -29.9% | [2] -40% | [3] -43.1% | [4] -4.5% | [5] -46% | [6] -29.8%

CNC(=O)Nc1cc2c3c(c1)CCCN3CCC2
inactive: [1] -16.8% | [2] -36.6% | [3] -9.45% | [4] -15.8% | [5] -9.55% | [6] -8.3%

CCN(CC)C(=O)C1Cc2ccccc2N(C)C1 (configuration not stated)
inactive: [1] -16.6% | [2] -8.5% | [3] -10.4% | [4] -41.5% | [5] 3.05% | [6] -2.85%

OCc1ccccc1CC(O)c1ccccc1 (configuration not stated)
inactive: [1] -23.7% | [2] -17.3% | [3] -20.2% | [4] -4.65% | [5] 0.05% | [6] -59.4%

COc1ccccc1NC(=O)C1=C(C)NC(C)=C(C(=O)Nc2ccccc2OC)C1c1ccco1
inactive: [1] -4.8% | [2] -8.65% | [3] 20.4% | [4] 4.3% | [5] 29.4% | [6] -11.9%

NNC(=O)c1n[nH]n(N)c1=S
inactive: [1] 22.6% | [2] 25.1% | [3] 10.9% | [4] -8.65% | [5] -8.65% | [6] 24.2%

CN(C)C=Nc1cccc2c1NSN2
inactive: [1] 5.5% | [2] -6.4% | [3] -1.35% | [4] 29.1% | [5] 13.4% | [6] 33.1%

CC(C)CC(C)N=C1CC2CCC1(C)C2(C)C (configuration not stated)
inactive: [1] -32.3% | [2] -24.6% | [3] -3.35% | [4] -14.2% | [5] -7.15% | [6] -7.05%

CCSC(C#N)C(C)=O (configuration not stated)
inactive: [1] 34.9% | [2] 22.1% | [3] 56.4% | [4] 38.5% | [5] 39% | [6] 42.6%

Cc1cccc(C)c1NC(=O)Nc1ccc(C(=O)O)cc1
inactive: [1] -8.6% | [2] 31.7% | [3] 2.5% | [4] -15.8% | [5] 22.6% | [6] 11.4%

C=C(CCCC(C)OC(=O)NC(C)c1cccc2ccccc12)[Si](C)(C)C (configuration not stated)
inactive: [1] -41.7% | [2] -20.1% | [3] -19.6% | [4] -6.6% | [5] 8.3% | [6] -26.4%

COc1ccc2c(c1)CCC(c1nc3ccc(C)cc3[nH]c1=O)C2=O (configuration not stated)
inactive: [1] 7.95% | [2] 8.5% | [3] 7.95% | [4] 9.1% | [5] -4.65% | [6] 22.6%

O=c1/c(=C/c2ccc(Cl)cc2Cl)sc2nc3ccccc3n12
inactive: [1] 4.1% | [2] -23.4% | [3] -0.15% | [4] -12.8% | [5] -22.5% | [6] -7.45%

O=C(O)C=C(CBr)CBr
inactive: [1] 11.5% | [2] -3% | [3] -1.25% | [4] -24.1% | [5] 14.1% | [6] 9.05%

COC(=O)c1cc(OC)c(O)c(OC)c1
inactive: [1] -1.3% | [2] -0.4% | [3] 16.6% | [4] -12.3% | [5] 4.05% | [6] -19.9%

Nc1cc(OCc2ccccc2)ncn1
inactive: [1] 10.6% | [2] 11% | [3] 3.75% | [4] -11.6% | [5] -1.05% | [6] 20.9%

O=C(O)Cc1c(O)ccc2ccccc12
inactive: [1] -32.7% | [2] -16.3% | [3] -34.5% | [4] -29.8% | [5] -38.6% | [6] -3.7%

O=C1CCC(=O)Nc2ccc3nc4ccccc4c(c3c2)SCCCCCCCCCCCCSc2c3ccccc3nc3ccc(cc23)N1
inactive: [1] -22.4% | [2] -15.2% | [3] -15.2% | [4] -36.4% | [5] -8.4% | [6] -0.85%

CC(O)C1C(C(=O)O)C2C(C)OC(=O)C12 (configuration not stated)
inactive: [1] -0.6% | [2] -3.4% | [3] -0.8% | [4] 52.5% | [5] 2.45% | [6] 15.5%

O=C(Nc1cc(Cl)ccc1Cl)c1ccc(Cl)cc1
inactive: [1] -1.3% | [2] -14.5% | [3] 4.45% | [4] -44% | [5] -9.7% | [6] -12.7%

Cc1c(N/C=C(\C#N)C(=O)c2ccc(Cl)cc2)c(=O)n(-c2ccccc2)n1C
inactive: [1] -8.15% | [2] 6.6% | [3] -7.25% | [4] 27.2% | [5] 2.35% | [6] 30.9%

Cc1cc(COCCN(C)C)on1
inactive: [1] -3.5% | [2] 14.2% | [3] 14.9% | [4] -3.95% | [5] 11.8% | [6] 4.35%

C/C=C(/C)C(=O)O[C@H]1CC[N+]2([O-])CC=C(COC(=O)[C@@](O)([C@H](C)OC)C(C)(C)O)[C@H]12 (some centres not stated)
inactive: [1] -13.1% | [2] -5.1% | [3] -3.45% | [4] 7.5% | [5] 6.75% | [6] 12.5%

COc1ccc(Nc2nc3c(N)cc(C(F)(F)F)cc3nc2-c2ccccc2)cc1
inactive: [1] 10.7% | [2] 2.65% | [3] -1.7% | [4] 25.9% | [5] 6.1% | [6] 1.4%

CC1(C)N=C(/C(Cl)=[N+](/[O-])C(=O)c2ccc(Cl)cc2)C(C)(C)N1O
inactive: [1] -21.1% | [2] -26.9% | [3] -24.1% | [4] -7.3% | [5] -38.6% | [6] -8.4%

COc1ccc(C(=O)CC2=Nc3nnc(CCCCCCCc4nnc5n4C(=O)C(CC(=O)c4ccc(OC)cc4)=N5)n3C2=O)cc1
inactive: [1] -5.95% | [2] -1.9% | [3] -16.4% | [4] 18.9% | [5] 0.1% | [6] -24.1%

CC(C)(CO)NO
inactive: [1] -13.7% | [2] -6.9% | [3] 3.05% | [4] -0.4% | [5] -14.3% | [6] -5.7%

Cc1ccc(S(=O)(=O)OC2CCCC2OS(=O)(=O)c2ccc(C)cc2)cc1 (configuration not stated)
inactive: [1] 0.2% | [2] 14.5% | [3] -8.5% | [4] 23.4% | [5] -2.35% | [6] -9.85%

CC[C@@]1(C)CCC2c3ccc(O)cc3CC[C@H]2C1C (some centres not stated)
inactive: [1] -2.1% | [2] -9.1% | [3] 21.4% | [4] 42.6% | [5] -8.75% | [6] -6.6%

NNC(=O)C(=O)N/N=C1\CCCC1C(=O)CCC(=O)Nc1cccc(Cl)c1 (configuration not stated)
inactive: [1] -35.5% | [2] -33.4% | [3] -32.3% | [4] -1.65% | [5] -24.1% | [6] -30.9%

C=CCOCC(O)CO (configuration not stated)
inactive: [1] 32.5% | [2] -3.9% | [3] 29.8% | [4] 16.8% | [5] 10.1% | [6] 28.1%

CCCCSc1nc(NCC)nc(NCC)n1
inactive: [1] 63.6% | [2] 38.9% | [3] 67% | [4] 27.1% | [5] 40.5% | [6] 41.9%

CCOC(=O)C(c1ccccc1)c1ccccc1
inactive: [1] -11.4% | [2] -26.7% | [3] -17.6% | [4] -43.2% | [5] -12.8% | [6] -12.2%

COC(=O)C1CCC(=O)NCCCCC(NC(=O)C(N)CC(=O)O)C(=O)N1 (stereo not drawn) (H-Asp-Lys-Glu-OMe; lactam 2-3; configuration not given here)
inactive: [1] 5.4% | [2] 4% | [3] 11.3% | [4] -1.9% | [5] 15.1% | [6] -27.9%

CCCCCOc1ccc(/C=C\C(=O)O)cc1
inactive: [1] 11.3% | [2] 2.55% | [3] -11.2% | [4] -6.75% | [5] -18.4% | [6] -6.35%

CC1CN(CC2COc3ccccc3O2)C(C)CN1 (configuration not stated)
inactive: [1] 61.8% | [2] 17.4% | [3] 57.2% | [4] 58.5% | [5] 53.4% | [6] 34.2%
